Among the test systems are DU-145 prostate; K-562 leukemia; MALME-3M melanoma; MDA-MB-231 breast; RXF 393 renal; SF-268 CNS; SF-295 CNS; SF-539 CNS; UACC-257 melanoma; M14 melanoma; HCT-15 colon; HT29 colon; SNB-75 CNS; SNB-19 CNS; U251 CNS; PC-3 prostate; SK-MEL-5 melanoma; UACC-62 melanoma; LOX IMVI melanoma; SK-MEL-28 melanoma.
Common to all, as to assay: NCI-60 one-dose screen, 48 h (100 = growth as untreated, 0 = no growth, -100 = all killed)
What all share (conditions): 10 µM unless noted

This is part of a sample that, as a whole, favours compounds with a hit. Of some 83,000 tested, about 20% had one in any assay.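 In brief: 96-well plates, 48 h treatment, single concentration, percent growth endpoint.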 Values without a mark were called inactive. Activity calls are given as the source filed them. The calls were made as follows: active = growth percent below 10; inactive = the rest.

For `CC(C)(O)c1cncc(-c2ccc3ncc(C#N)c(N4CCc5cc(F)c(Cl)cc54)c3c2)c1`, the growth in the assay on DU-145 prostate was 11.7%; in the assay on K-562 leukemia it was 29.6%; in the assay with MALME-3M melanoma it was -12.8% (active); with MDA-MB-231 breast it was 20.4%; in the assay with RXF 393 renal it was -34.1% (active); in the assay on SF-268 CNS, 21.5%. Further, the growth is -10.9% (active) in the assay on SF-295 CNS; -15% (active) in the assay with SF-539 CNS; 11% in the assay with UACC-257 melanoma; 10.3% in the assay on M14 melanoma; 9.91% (active) in the assay on HCT-15 colon; 9.96% (active) in the assay with HT29 colon. Besides, the growth in the assay with SNB-75 CNS was -12.6% (active); with SNB-19 CNS, 11.2%; with U251 CNS, 20.1%; with PC-3 prostate it was 11.9%; in the assay on SK-MEL-5 melanoma, -22.4% (active); with UACC-62 melanoma, -7.62% (active). For the same molecule, the growth with LOX IMVI melanoma is 5.41% (active); in the assay with SK-MEL-28 melanoma it was 9.63% (active).

In the case of `CN1CCN(Cc2ccc(NC(=O)c3cncc(C#Cc4cnc5ccc(OC6CCOCC6)nn45)c3)cc2C(F)(F)F)CC1`, the growth with DU-145 prostate is -89.5% (active); in the assay with K-562 leukemia, -0.118% (active); in the assay with MALME-3M melanoma, -87.5% (active); in the assay on MDA-MB-231 breast it was -59.9% (active); with RXF 393 renal, -80.9% (active); in the assay on SF-268 CNS it was -58.4% (active). For the same molecule, the growth in the assay with SF-295 CNS is -97% (active); in the assay on SF-539 CNS, -92.8% (active); with UACC-257 melanoma, -72.3% (active); in the assay on M14 melanoma, -91.2% (active); in the assay with HCT-15 colon, -66.4% (active); with HT29 colon, -68% (active). For the same molecule, the growth in the assay with SNB-75 CNS was -84.9% (active); with SNB-19 CNS, -84% (active); in the assay with U251 CNS it was -82.8% (active); in the assay with PC-3 prostate, -49.7% (active); with SK-MEL-5 melanoma it was -95.6% (active); in the assay on UACC-62 melanoma, -70.5% (active). Also, the results for the growth in the assay with LOX IMVI melanoma and in the assay with SK-MEL-28 melanoma were -93% (active) and -82.5% (active), respectively.

Take `CCCCCCCCCCCC(=O)NC(C)(C)C(=O)N1CCCC1C(=O)NC(C)(C)C(=O)NC(C)(C)C(=O)N1CCCC1C(=O)NC(C)(C)C(=O)NC(C)(C)C(=O)N1CCCC1C(=O)NC(C)C(=O)NCCC(=O)NC(C)C(=O)NC(C)(C)C(=O)NC(C)(C)C(=O)NC(C)(C)C(=O)NCCC(=O)NC(C)(C)C(=O)NC(C)(C)C(=O)NC(C)(C)C(=O)NC(C)C(=O)NCCC(=O)O` (stereo not given): the growth was -99.4% (active) in the assay on DU-145 prostate; -65.4% (active) with K-562 leukemia; -89.4% (active) with MALME-3M melanoma; -87.5% (active) in the assay on MDA-MB-231 breast; -94.5% (active) in the assay on RXF 393 renal; -60.6% (active) in the assay with SF-268 CNS. Besides, the growth was -97.1% (active) in the assay with SF-295 CNS; -92% (active) in the assay with SF-539 CNS; -91.8% (active) in the assay with UACC-257 melanoma; -97.3% (active) in the assay on M14 melanoma; -96.5% (active) in the assay with HCT-15 colon; -86.6% (active) with HT29 colon. Besides, the growth in the assay with SNB-75 CNS was -89.7% (active); in the assay with SNB-19 CNS, -97.4% (active); in the assay on U251 CNS, -94.7% (active); in the assay with PC-3 prostate, -93% (active); in the assay on SK-MEL-5 melanoma, -98.5% (active); with UACC-62 melanoma, -90.9% (active). Moreover, the values for the growth with LOX IMVI melanoma and in the assay on SK-MEL-28 melanoma were -92.4% (active) and -93.8% (active), respectively.

As for `Cc1ccc2c(n1)C(=O)C(Cl)=C(Nc1cccc(C)c1C)C2=O`, the growth was -11% (active) in the assay with DU-145 prostate; -2.38% (active) with K-562 leukemia; -5.61% (active) with MALME-3M melanoma; -1.12% (active) with MDA-MB-231 breast; 7.14% (active) with RXF 393 renal; 2.79% (active) in the assay with SF-268 CNS. Besides, the growth is -52.6% (active) in the assay on SF-295 CNS; -55.9% (active) in the assay on SF-539 CNS; -77.5% (active) in the assay on UACC-257 melanoma; -29.2% (active) with M14 melanoma; 9.66% (active) in the assay with HCT-15 colon; 87.6% in the assay on HT29 colon. For the same molecule, the growth with SNB-75 CNS was 61.2%; with SNB-19 CNS, 13.3%; in the assay with U251 CNS, -7.55% (active); in the assay with PC-3 prostate, 12.4%; with SK-MEL-5 melanoma it was -66.1% (active); in the assay with UACC-62 melanoma, 0.0061% (active). Further, the growth was -21.1% (active) in the assay on LOX IMVI melanoma and 6.66% (active) in the assay on SK-MEL-28 melanoma.

Turning to `Cc1ccc2c(n1)C(=O)C(Cl)=C(Nc1ccc(C(=O)OC(C)(C)C)cc1)C2=O`, the growth with DU-145 prostate is 97.9% [9.25 µM]; in the assay with K-562 leukemia, 0.658% [9.25 µM] (active); with MALME-3M melanoma it was 24% [9.25 µM]; in the assay on MDA-MB-231 breast, 53.9% [9.25 µM]; in the assay on RXF 393 renal, -19.3% [9.25 µM] (active); in the assay on SF-268 CNS, 87.6% [9.25 µM]. The growth in the assay with SF-295 CNS is 104% [9.25 µM]; in the assay on SF-539 CNS it was 100% [9.25 µM]; in the assay with UACC-257 melanoma, 29.5% [9.25 µM]; with M14 melanoma, 61.3% [9.25 µM]; with HCT-15 colon, -43.9% [9.25 µM] (active); with HT29 colon it was 100% [9.25 µM]. Besides, the growth in the assay on SNB-75 CNS is 83.8% [9.25 µM]; in the assay on SNB-19 CNS, 83.8% [9.25 µM]; in the assay with U251 CNS, 83.5% [9.25 µM]; in the assay on PC-3 prostate it was 72.1% [9.25 µM]; in the assay with SK-MEL-5 melanoma it was 87.6% [9.25 µM]; in the assay on UACC-62 melanoma, 87.1% [9.25 µM]. In addition, the growth with LOX IMVI melanoma was -59.3% [9.25 µM] (active); in the assay with SK-MEL-28 melanoma, 82.5% [9.25 µM].

Turning to `O=c1nc(Nc2ccc([N+](=O)[O-])cc2O)sc2ccccc12`, the growth in the assay on DU-145 prostate is 25.1%; in the assay with K-562 leukemia, 12.9%; in the assay with MALME-3M melanoma it was 30.7%; in the assay on MDA-MB-231 breast, 51.8%; in the assay with RXF 393 renal, 7.31% (active); in the assay with SF-268 CNS it was 59.4%. Besides, the growth in the assay on SF-295 CNS is -34.2% (active); with SF-539 CNS, -36.5% (active); in the assay with UACC-257 melanoma it was 65%; in the assay on M14 melanoma it was 17.5%; with HCT-15 colon it was 26.6%; in the assay with HT29 colon, 81.7%. Further, the growth was -11.7% (active) in the assay with SNB-75 CNS; 28.7% in the assay with SNB-19 CNS; 36.8% with U251 CNS; 16.5% in the assay with PC-3 prostate; 21% with SK-MEL-5 melanoma; 15.2% in the assay on UACC-62 melanoma. For the same molecule, the growth in the assay on LOX IMVI melanoma was 41.2%; in the assay with SK-MEL-28 melanoma, 50.8%.

Regarding `O=S(=O)(NCCCNc1nccc(-c2[nH]c(-c3ccccc3)nc2-c2ccc(F)c(O)c2)n1)c1cccc(F)c1`, the growth in the assay with DU-145 prostate is 100%; with K-562 leukemia it was 49.3%; with MALME-3M melanoma, -2.58% (active); in the assay on MDA-MB-231 breast, 79.3%; with RXF 393 renal it was 100%; in the assay on SF-268 CNS, 103%. Besides, the growth in the assay with SF-295 CNS was 85.2%; in the assay with SF-539 CNS it was 103%; in the assay on UACC-257 melanoma it was 23.4%; with M14 melanoma it was 29.3%; in the assay with HCT-15 colon, 86%; in the assay with HT29 colon, 99.4%. In addition, the growth in the assay with SNB-75 CNS was 69.3%; with SNB-19 CNS it was 110%; in the assay on U251 CNS it was 99.4%; in the assay with PC-3 prostate it was 77.3%; in the assay with SK-MEL-5 melanoma, 46.5%; with UACC-62 melanoma, 18.2%. For the same molecule, the growth with LOX IMVI melanoma is 70%; with SK-MEL-28 melanoma, 31.8%.

Regarding `O=C1[C@@H]2Cc3c([nH]c4ccccc34)[C@H](c3ccc(Br)cc3)N2C(=O)CN1C1CCN(Cc2c(Cl)cccc2Cl)CC1`, the growth is 96.3% in the assay on DU-145 prostate; 74.2% in the assay with K-562 leukemia; 107% in the assay on MALME-3M melanoma; 89% with MDA-MB-231 breast; 120% in the assay with RXF 393 renal; 81.3% with SF-268 CNS. Further, the growth in the assay on SF-295 CNS is 100%; in the assay with SF-539 CNS, 105%; in the assay on UACC-257 melanoma it was 102%; in the assay on M14 melanoma it was 92.8%; in the assay on HCT-15 colon, 89.4%; in the assay with HT29 colon, 84.4%. Further, the growth in the assay on SNB-75 CNS is 66.3%; with SNB-19 CNS, 92.2%; in the assay on U251 CNS, 96.9%; in the assay with PC-3 prostate it was 80%; with SK-MEL-5 melanoma, 95.6%; in the assay with UACC-62 melanoma it was 78.3%. Further, the growth in the assay with LOX IMVI melanoma was 91.7%; in the assay with SK-MEL-28 melanoma, 111%.
